HT1080 IDH1KD tx: toxicity to HT-1080 IDH1 knockdown cells (counter line) | HT-1080 IDH1 knockdown viability, ATP luminescence, 48 h | Potency, µM (highest dose often 46.1 µM), without a hit: top-dose activity, negative = toxicity, usual class: cytotoxic | 360,000 tested, 2% active | AID 686971;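 note: potency is the fitted concentration of half-maximal effect; 0% = DMSO wells and -100% = cell-free medium wells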
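Cytotoxicity counter-line: IDH1KD HT-1080, 48 h, CellTiter-Glo. Curves classed by r2, magnitude and activity.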
IL1B secr inh: inflammasome signaling inhibition, IL-1 beta readout | THP-1 LPS/ATP IL-1B secretion, AlphaLISA, 16 h; active compounds read low | activity change, % at 57.5 µM | 360,000 tested, 4.7% active | AID 743279; in the data active = activity change below about -50%; inconclusive = mostly about -30% to -49%
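Secreted IL-1B measured by AlphaLISA bead assay after 16 h compound exposure of THP-1 cells; compounds (final up to 57.5 uM) added 1 h before LPS (250 ng/mL) and ATP (1.25 mM) stimulation; lower signal means less secretion.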
TDP1 cell noCPT: qHTS for Inhibitors of human tyrosyl-DNA phosphodiesterase 1 (TDP1): qHTS in cells in absence of CPT | DT40 Tdp1-/- hTDP1 cells, no CPT, ATP luminescence, 48 h | Potency, µM (doses to about 46.2 µM), for inactives: at the highest dose activity change, negative = growth inhibition, hits mostly inhibitors | 420,000 tested, 15% active; note: potency is the fitted concentration of half-maximal effect; nearly all actives have a fitted effect of over 55% in size
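A cellular qHTS used chicken DT40 cells lacking endogenous Tdp1 but carrying stably transfected human TDP1. Compounds were applied without camptothecin, and cell growth kinetics were judged by ATP-dependent luminescence after ≥48 hr.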
DT40 TDP1 CPT: growth inhibition of DT40 Tdp1-/-;hTDP1 cells with camptothecin (screen for TDP1 inhibitors) | 420,000 tested, 12% active | chicken DT40 Tdp1-/-;hTDP1 cells + 20 nM CPT, ATP luminescence, 48 h | Potency, µM (highest dose often 46.2 µM), inactives show at the top dose activity change, negative = growth inhibition, actives largely listed as inhibitors; note: potency is the fitted concentration of half-maximal effect; nearly all actives have a fitted effect of over 55% in size
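Chicken DT40 Tdp1-/- cells complemented with human TDP1, 400 cells/well, exposed to compounds plus 20 nM camptothecin for at least 48 h at 37 C; viability read as ATP content by CellTiter-Glo luminescence.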
HT1080NT lethal: kills 2HG-producing HT-1080-NT fibrosarcoma cells. HT-1080-NT fibrosarcoma viability, CellTiter-Glo ATP luminescence, 48 h. Potency, µM (doses to about 46.1 µM), for inactives: at the highest dose activity, negative = less viability, hits mostly cytotoxic. 360,000 tested, 1.6% active. AID 686970;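 note: NT is the 2HG producing partner of a matched IDH1 knockdown line; potency is the fitted concentration of half-maximal effect; 0% = DMSO-treated cells and -100% = media-only wells without cells; nearly all actives have a fitted effect of over 55% in size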
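Luminescent CellTiter-Glo readout after 48 hours of compound exposure at 37 degrees C defined viability of HT-1080-NT cells. Activity was normalized to DMSO wells and cell-free media wells; concentration-response curves were fitted and assigned curve classes.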
ELG1 DNA repair: inhibitors of ELG1-dependent DNA repair in HEK293T cells. HEK293T ELG1-luciferase reporter, luminescence, 16 h; DNA damage induced by 5-fluorouridine. Potency, µM (series often up to 46.1 µM), without a hit: at the top dose activity change, negative = inhibition, usual class: inhibitors. 330,000 tested, 2.3% active; note: potency is the fitted concentration of half-maximal effect; nearly all actives have a fitted effect of over 55% in size
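Step one: seed 2,000 cells per well. Step two: pin-transfer compound or DMSO alongside 5-fluorouridine. Step three: incubate 16 hr, 37 °C, 5% CO2. Step four: add ONE-Glo, wait 30 min, read luminescence.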
* hit, by the source's call; u = inconclusive; x = no result given; [ ] = remark or other dose. Shown are actives, neighbours in structure and some others; about 19% of the full set was active somewhere. Unless noted, calls come from the whole dose curve; as a rule, active = well fitted curve in the direction sought with a large enough effect; inconclusive = small, poorly fitted or top-dose-only effect, or another doubt; inactive = no such curve, though single readings can be large; an effect the other way counts as inactive or inconclusive. Unless noted, % is set by controls: 0 for no effect and ±100 for the full control effect.

SMILES	HT1080 IDH1KD tx	IL1B secr inh	TDP1 cell noCPT	DT40 TDP1 CPT	HT1080NT lethal	ELG1 DNA repair
CCOC(=O)c1ccc(CNc2ncnc3nc[nH]c23)cc1	x	x	11.2µM*	3.98µM*	x	x
CCOC(=O)c1c(-c2cccs2)csc1NC(=O)CN1CC(C)OC(C)C1 (stereo unspecified)	u	0.0	23.1µM*	25.9µM*	u	u
COc1cc2c(NC3CCN(C)CC3)nc(N3CCCN(C)CC3)nc2cc1OCCN(C)C	-1.1%	x	11.2µM*	11.2µM*	2.7%	x
CCCCN(CCCC)Cc1cc(=O)oc2cc(C)c(Cl)cc12	-9.3%	10.4	u	u	-6.8%	x
COc1ccc(S(=O)(=O)Cc2ccc(C(=O)NC3CCCCCC3)o2)cc1	-1.5%	-5.0	u	14.6µM*	18.8%	u
CCc1ccc(C(C)NC(=S)NC2CCCCC2)cc1 (stereo unspecified)	-0.8%	9.7	u	u	-4.6%	-14.9%
COc1ccc(NC(=O)COC(=O)/C=C/C(=O)OCC(=O)Nc2ccc(OC)c(Cl)c2)cc1Cl	u	-103.1*	u	u	u	21.7%
CC1CN(N=Cc2ccc([N+](=O)[O-])o2)C(=N)O1 (stereo unspecified)	-3.3%	19.9	18.4µM*	20.6µM*	-6.7%	x
COc1ccc(CNC(=O)c2sc(=O)n(Cc3ccccc3OC)c2C)cc1	5.6%	-23.6	u	u	6.9%	x
Cc1cc(NS(=O)(=O)c2ccc(NC(=O)Cc3ccccc3)cc2)nc(C)n1	13.1%	-2.9	-9.3%	5.8%	20.7%	-10.8%
CCc1nn2c(-c3ccccc3OC)ccnc2c1-c1ccccc1	x	x	20.6µM*	u	x	x
CCNc1nc(SC(C)C(=O)Nc2ccccc2)nc(N2CCOCC2)n1 (stereo unspecified)	4.3%	21.2	u	u	-6.3%	-15.9%
Cc1ccc(-c2nnc(N3CCN(C(=O)c4cccs4)CC3)c3ccccc23)cc1	-0.8%	-7.9	23.1µM*	u	-7.7%	-25.4%
O=C(NNC(=O)c1cccc2ccccc12)c1ccc(Cl)cc1	17.5%	-13.5	u	1.6%	0.7%	x
Cc1cccc(CCN(C(=O)c2snc(C(N)=O)c2N)C(C(=O)NCC2CCCO2)c2ccc(F)cc2)c1 (stereo unspecified)	-28.8%	-51.6*	u	u	-0.9%	-16.6%
COc1ccc2[nH]cc(CCNc3cc(-c4ccccc4OC)ncn3)c2c1	x	x	u	16.4µM*	x	x
COc1cc(OC)c(/C=C/c2ccc3ccccc3[n+]2C)c(OC)c1	x	x	0.1µM*	0.1µM*	x	x
CCC(=O)Nc1ccc(C(=O)OCc2ccccc2)cc1	0.1%	-1.6	-1.2%	-20.3%	0.1%	u
Cc1ccc2nc(-c3cccnc3)c(NC3CCCCC3)n2c1	1.9%	34.6	u	u	-5.3%	-3.0%
COc1ccc(-c2ccc(N(C)C)cc2)cc1[C@H]1[C@H]2C=CC[C@@H](C)[C@@H]2C(=O)N1Cc1ccccc1	7.7%	9.7	8.2µM*	11.6µM*	9.9%	5.4%
Cc1ccc(OCCSc2nc3ccccc3n2CC(=O)O)cc1C	8.2%	-9.5	1.3%	7.4%	6.2%	10.0%
Cn1c(C(=O)NCCCN2CCN(c3ccc(F)cc3)CC2)cc2c(=O)n(C)c3ccccc3c21	5.7%	1.6	u	u	0.5%	x
CCOC(=O)N1CCN(c2nnc(-c3ccc(C)cc3)c3ccccc23)CC1	-27.8%	-67.1*	u	u	-22.2%	u
CC(=O)N1c2ccc(S(=O)(=O)NCCC(=O)N3CCCC(C)C3)cc2CC1C (stereo unspecified)	-2.3%	13.8	u	18.4µM*	10.2%	9.6%
CC(C)N1CCc2c(sc(NC(=O)c3ccc4ccccc4c3)c2C(N)=O)C1	u	-84.4*	u	14.6µM*	u	1.1%
SMILES	HT1080 IDH1KD tx	IL1B secr inh	TDP1 cell noCPT	DT40 TDP1 CPT	HT1080NT lethal	ELG1 DNA repair
OC1c2cc(Cl)ccc2-c2c(Cl)cc(Cl)cc21 (stereo unspecified)	-17.8%	39.9	u	u	u	x
COCCNC(=O)C1(C)CCCN(C(=O)c2ccc(OC)c(OC)c2)C1 (stereo unspecified)	9.4%	-9.6	14.6%	14.2%	9.6%	x
O=C(NC1(C(F)(F)F)C(=O)Nc2c1c(=O)[nH]c(=O)n2-c1ccc(Cl)cc1)c1ccccc1F (stereo unspecified)	x	x	-17.0%	-14.7%	x	x
Cc1ccc(/C=N/NC(=O)CSc2nc3ccccc3c(=O)n2-c2ccccc2)s1	14.0%	0.0	-25.3%	12.4%	-2.4%	u
CCN(CC)C(=O)C1=C(C)N(Cc2ccccc2)C(=O)C(CC(=O)NCC2CCCCC2)C1 (stereo unspecified)	-0.1%	-21.7	u	u	8.3%	x
O=C(Nc1ccc(Cl)cc1)Nc1nnc(SCc2ccccc2)s1	10.0%	-16.7	u	u	11.6%	6.3%
CCCCN(C)CCN1C(=O)C2C(C(=O)Nc3ccc(Cl)cc3)C3C=CC2(O3)C1C(=O)NC1CCCCC1 (stereo unspecified)	u	-60.1*	-15.9%	9.1%	-18.7%	7.9%
CCOc1ccccc1N1CCN(S(=O)(=O)c2ccc(C3CCCCC3)cc2)CC1	x	x	u	-25.2%	x	x
O=C(Nc1nnc(C2CC2)o1)c1ccc(S(=O)(=O)N2CCCc3ccccc32)cc1	u	27.6	u	4.61µM*	u	7.31µM*
COc1cc(-n2c(=O)c3ccccc3n(Cc3cccc(F)c3)c2=O)cc(OC)c1OC	-2.0%	u	1.2%	-2.7%	2.3%	6.1%
O=c1[nH]c2ccc(NCc3ccc(-c4ccccc4)o3)cc2[nH]1	x	x	-11.7%	-6.7%	x	x
COC(=O)c1ccc(NC(=O)c2c(NCc3ccc(OC)c(OC)c3)sc3c2CCCC3)cc1	x	x	5.17µM*	2.91µM*	x	x
COc1cc2c(cc1OC)C(C)N(C(=O)CCc1c[nH]c3ccccc13)CC2 (stereo unspecified)	u	21.1	u	u	u	u
CCc1ccccc1NC(=S)N1CCCCCC1	12.2%	-8.3	u	u	0.0%	-7.8%
CCN(C[C@H]1N[C@@](CC)(C(=O)OC)[C@H]2C(=O)N(Cc3ccccc3)C(=O)[C@@H]12)C(=O)COc1ccccc1	5.7%	-11.7	u	u	4.1%	-16.1%
CCOC(=O)CSc1nc2c(sc3cccc(F)c32)c(=O)n1Cc1ccc(OC)cc1	x	x	-12.9%	-0.8%	x	x
CC(=O)Nc1ccc(NC(=O)COC(=O)[C@@H]2CCCN2C(=O)c2cccs2)cc1	20.4%	6.7	-22.8%	-28.4%	11.6%	u
CCOC(=O)Cc1nnc(NC(=O)c2ccccc2OC)s1	2.4%	-14.2	-20.2%	-2.6%	17.2%	0.0%

Screens: PubChem, National Center for Advancing Translational Sciences (NCATS)
